Reference: paper PMC8384837, “Expanding the binding specificity for RNA recognition by a PUF domain”

Key:
Experiment in all cases: yeast three-hybrid, YBZ-1, SC-Leu-His + 0.5 mM 3-AT, 4 days
Details in all cases: tags: N-Gal4 AD-HA kept; label: inside an RPR1-promoter hybrid RNA with tandem MS2 sites; ssRNA
[1] = biological target: PUM1 PUF domain R5-DWY (Homo sapiens, UniProt Q14671 828-1176, C1007D;R1008W;Q1011Y)
In short: (§1)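 Pumilio-1 PUF domain libraries, randomized at the three base-contacting residues of each repeat, were co-expressed with matching RNA elements from a centromeric plasmid in strain YBZ-1, which carries a LexA–MS2 coat fusion and a HIS3 reporter. Transformants grew for four days on SC-Leu (input) or on SC-Leu-His + 0.5 mM 3-AT (selection), and the repeat regions were PCR-amplified and Illumina-sequenced. The interaction score is the log change in variant frequency from input to selection. That logarithm is base 2, with a pseudocount of 1 where a variant was absent.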

[2] = biological target: PUM1 PUF domain R5-GRK (Homo sapiens, UniProt Q14671 828-1176, C1007G;Q1011K)
In short: as §1

[3] = biological target: PUM1 PUF domain R8-KHQ (Homo sapiens, UniProt Q14671 828-1176, N1122K;Y1123H)
In short: as §1

[4] = biological target: PUM1 PUF domain R8-RYF (Homo sapiens, UniProt Q14671 828-1176, N1122R;Q1126F)
In short: as §1

[5] = biological target: PUM1 PUF domain R3-YYA (Homo sapiens, UniProt Q14671 828-1176, C935Y;R936Y;Q939A)
In short: as §1

[6] = biological target: PUM1 PUF domain R3-RAQ (Homo sapiens, UniProt Q14671 828-1176, C935R;R936A)
In short: as §1

[7] = biological target: PUM1 PUF domain R3-WAR (Homo sapiens, UniProt Q14671 828-1176, C935W;R936A;Q939R)
In short: as §1

[8] = biological target: PUM1 PUF domain R4-IML (Homo sapiens, UniProt Q14671 828-1176, N971I;H972M;Q975L)
In short: as §1

[9] = biological target: PUM1 PUF domain R5-RGV (Homo sapiens, UniProt Q14671 828-1176, C1007R;R1008G;Q1011V)
In short: as §1

[10] = biological target: PUM1 PUF domain R5-KSD (Homo sapiens, UniProt Q14671 828-1176, C1007K;R1008S;Q1011D)
In short: as §1

[11] = biological target: PUM1 PUF domain R7-GND (Homo sapiens, UniProt Q14671 828-1176, S1079G;E1083D)
In short: as §1

[12] = biological target: PUM1 PUF domain R4-QPG (Homo sapiens, UniProt Q14671 828-1176, N971Q;H972P;Q975G)
In short: as §1

[13] = biological target: PUM1 PUF domain R4-SQR (Homo sapiens, UniProt Q14671 828-1176, N971S;H972Q;Q975R)
In short: as §1

[14] = biological target: PUM1 PUF domain R4-WGA (Homo sapiens, UniProt Q14671 828-1176, N971W;H972G;Q975A)
In short: as §1

[15] = biological target: PUM1 PUF domain R5-RQT (Homo sapiens, UniProt Q14671 828-1176, C1007R;R1008Q;Q1011T)
In short: as §1

[16] = biological target: PUM1 PUF domain R5-KLI (Homo sapiens, UniProt Q14671 828-1176, C1007K;R1008L;Q1011I)
In short: as §1

[17] = biological target: PUM1 PUF domain R5-RYI (Homo sapiens, UniProt Q14671 828-1176, C1007R;R1008Y;Q1011I)
In short: as §1

[18] = biological target: PUM1 PUF domain R3-DYS (Homo sapiens, UniProt Q14671 828-1176, C935D;R936Y;Q939S)
In short: as §1

[19] = biological target: PUM1 PUF domain R5-PFG (Homo sapiens, UniProt Q14671 828-1176, C1007P;R1008F;Q1011G)
In short: as §1

[20] = biological target: PUM1 PUF domain R4-KGY (Homo sapiens, UniProt Q14671 828-1176, N971K;H972G;Q975Y)
In short: as §1

Sequence of PUM1 PUF domain R4-QPG (Q14671 828-1176 N971Q/H972P/Q975G): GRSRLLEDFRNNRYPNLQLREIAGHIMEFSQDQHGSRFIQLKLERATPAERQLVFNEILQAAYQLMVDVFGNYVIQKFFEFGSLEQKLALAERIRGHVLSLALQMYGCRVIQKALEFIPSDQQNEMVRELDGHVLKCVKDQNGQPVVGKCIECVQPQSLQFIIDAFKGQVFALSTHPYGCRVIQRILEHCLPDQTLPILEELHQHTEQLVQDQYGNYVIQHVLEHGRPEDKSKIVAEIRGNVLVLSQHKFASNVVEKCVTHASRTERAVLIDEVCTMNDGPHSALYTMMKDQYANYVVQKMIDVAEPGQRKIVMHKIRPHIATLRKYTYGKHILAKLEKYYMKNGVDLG
Sequence of PUM1 PUF domain R5-GRK (Q14671 828-1176 C1007G/Q1011K): as the sequence (Q14671 828-1176 N971Q/H972P/Q975G) above, with Q144N, P145H, G148Q, C180G, Q184K counted along it
Sequence of PUM1 PUF domain R5-DWY (Q14671 828-1176 C1007D/R1008W/Q1011Y): as the sequence (Q14671 828-1176 N971Q/H972P/Q975G) above, with Q144N, P145H, G148Q, C180D, R181W, Q184Y counted along it
Sequence of PUM1 PUF domain R5-RQT (Q14671 828-1176 C1007R/R1008Q/Q1011T): as the sequence (Q14671 828-1176 N971Q/H972P/Q975G) above, with Q144N, P145H, G148Q, C180R, R181Q, Q184T counted along it
Sequence of PUM1 PUF domain R5-RGV (Q14671 828-1176 C1007R/R1008G/Q1011V): as the sequence (Q14671 828-1176 N971Q/H972P/Q975G) above, with Q144N, P145H, G148Q, C180R, R181G, Q184V counted along it
Sequence of PUM1 PUF domain R4-WGA (Q14671 828-1176 N971W/H972G/Q975A): as the sequence (Q14671 828-1176 N971Q/H972P/Q975G) above, with Q144W, P145G, G148A counted along it
Sequence of PUM1 PUF domain R3-WAR (Q14671 828-1176 C935W/R936A/Q939R): as the sequence (Q14671 828-1176 N971Q/H972P/Q975G) above, with C108W, R109A, Q112R, Q144N, P145H, G148Q counted along it
Sequence of PUM1 PUF domain R5-KSD (Q14671 828-1176 C1007K/R1008S/Q1011D): as the sequence (Q14671 828-1176 N971Q/H972P/Q975G) above, with Q144N, P145H, G148Q, C180K, R181S, Q184D counted along it
Sequence of PUM1 PUF domain R4-KGY (Q14671 828-1176 N971K/H972G/Q975Y): as the sequence (Q14671 828-1176 N971Q/H972P/Q975G) above, with Q144K, P145G, G148Y counted along it
Sequence of PUM1 PUF domain R5-KLI (Q14671 828-1176 C1007K/R1008L/Q1011I): as the sequence (Q14671 828-1176 N971Q/H972P/Q975G) above, with Q144N, P145H, G148Q, C180K, R181L, Q184I counted along it
Sequence of PUM1 PUF domain R5-PFG (Q14671 828-1176 C1007P/R1008F/Q1011G): as the sequence (Q14671 828-1176 N971Q/H972P/Q975G) above, with Q144N, P145H, G148Q, C180P, R181F, Q184G counted along it
Sequence of PUM1 PUF domain R4-SQR (Q14671 828-1176 N971S/H972Q/Q975R): as the sequence (Q14671 828-1176 N971Q/H972P/Q975G) above, with Q144S, P145Q, G148R counted along it
Sequence of PUM1 PUF domain R8-RYF (Q14671 828-1176 N1122R/Q1126F): as the sequence (Q14671 828-1176 N971Q/H972P/Q975G) above, with Q144N, P145H, G148Q, N295R, Q299F counted along it
Sequence of PUM1 PUF domain R7-GND (Q14671 828-1176 S1079G/E1083D): as the sequence (Q14671 828-1176 N971Q/H972P/Q975G) above, with Q144N, P145H, G148Q, S252G, E256D counted along it
Sequence of PUM1 PUF domain R5-RYI (Q14671 828-1176 C1007R/R1008Y/Q1011I): as the sequence (Q14671 828-1176 N971Q/H972P/Q975G) above, with Q144N, P145H, G148Q, C180R, R181Y, Q184I counted along it
Sequence of PUM1 PUF domain R3-DYS (Q14671 828-1176 C935D/R936Y/Q939S): as the sequence (Q14671 828-1176 N971Q/H972P/Q975G) above, with C108D, R109Y, Q112S, Q144N, P145H, G148Q counted along it
Sequence of PUM1 PUF domain R4-IML (Q14671 828-1176 N971I/H972M/Q975L): as the sequence (Q14671 828-1176 N971Q/H972P/Q975G) above, with Q144I, P145M, G148L counted along it
Sequence of PUM1 PUF domain R3-RAQ (Q14671 828-1176 C935R/R936A): as the sequence (Q14671 828-1176 N971Q/H972P/Q975G) above, with C108R, R109A, Q144N, P145H, G148Q counted along it
Sequence of PUM1 PUF domain R8-KHQ (Q14671 828-1176 N1122K/Y1123H): as the sequence (Q14671 828-1176 N971Q/H972P/Q975G) above, with Q144N, P145H, G148Q, N295K, Y296H counted along it
Sequence of PUM1 PUF domain R3-YYA (Q14671 828-1176 C935Y/R936Y/Q939A): as the sequence (Q14671 828-1176 N971Q/H972P/Q975G) above, with C108Y, R109Y, Q112A, Q144N, P145H, G148Q counted along it

GGCUAGAACUAGUGGAUCCCCCGGCGCCCGGCGGCUCGAGCCCGGGUAAGUGUGAAUAGUCUGCAUGCCGCCGGGCGCCAUGCCUGCAGGUCGACUCUAGAAAACAUG
binding signal [1]: 2.39 log2 enrichment (interaction score) | binding signal [2]: 1.55 log2 enrichment (interaction score)

GGCUAGAACUAGUGGAUCCCCCGGCGCCCGGCGGCUCGAGCCCGGGUAAGCGUAAAUAGUCUGCAUGCCGCCGGGCGCCAUGCCUGCAGGUCGACUCUAGAAAACAUG
binding signal [3]: 4.7 log2 enrichment (interaction score) | binding signal [4]: 4.88 log2 enrichment (interaction score)

GGCUAGAACUAGUGGAUCCCCCGGCGCCCGGCGGCUCGAGCCCGGGUAAGUGUAAUUAGUCUGCAUGCCGCCGGGCGCCAUGCCUGCAGGUCGACUCUAGAAAACAUG
binding signal [5]: 3.25 log2 enrichment (interaction score) | binding signal [6]: 3.8 log2 enrichment (interaction score) | binding signal [7]: 2.65 log2 enrichment (interaction score)

GGCUAGAACUAGUGGAUCCCCCGGCGCCCGGCGGCUCGAGCCCGGGUAAGUGUAAGUAGUCUGCAUGCCGCCGGGCGCCAUGCCUGCAGGUCGACUCUAGAAAACAUG
binding signal [7]: 2.85 log2 enrichment (interaction score)

GGCUAGAACUAGUGGAUCCCCCGGCGCCCGGCGGCUCGAGCCCGGGUAAGUGUAGAUAGUCUGCAUGCCGCCGGGCGCCAUGCCUGCAGGUCGACUCUAGAAAACAUG
binding signal [8]: 3.09 log2 enrichment (interaction score)

GGCUAGAACUAGUGGAUCCCCCGGCGCCCGGCGGCUCGAGCCCGGGUAAGUGUUAAUAGUCUGCAUGCCGCCGGGCGCCAUGCCUGCAGGUCGACUCUAGAAAACAUG
binding signal [9]: 0.34 log2 enrichment (interaction score) | binding signal [10]: 1.41 log2 enrichment (interaction score) | binding signal [2]: 4.85 log2 enrichment (interaction score)

GGCUAGAACUAGUGGAUCCCCCGGCGCCCGGCGGCUCGAGCCCGGGUAAGUUUAAAUAGUCUGCAUGCCGCCGGGCGCCAUGCCUGCAGGUCGACUCUAGAAAACAUG
binding signal [11]: 3.28 log2 enrichment (interaction score)

GGCUAGAACUAGUGGAUCCCCCGGCGCCCGGCGGCUCGAGCCCGGGUAAGUGUACAUAGUCUGCAUGCCGCCGGGCGCCAUGCCUGCAGGUCGACUCUAGAAAACAUG
binding signal [12]: 3.33 log2 enrichment (interaction score) | binding signal [13]: 3.07 log2 enrichment (interaction score) | binding signal [14]: 3.39 log2 enrichment (interaction score)

GGCUAGAACUAGUGGAUCCCCCGGCGCCCGGCGGCUCGAGCCCGGGUAAGUGUCAAUAGUCUGCAUGCCGCCGGGCGCCAUGCCUGCAGGUCGACUCUAGAAAACAUG
binding signal [9]: 2.55 log2 enrichment (interaction score) | binding signal [15]: 4.99 log2 enrichment (interaction score) | binding signal [16]: 2.75 log2 enrichment (interaction score) | binding signal [10]: 2.5 log2 enrichment (interaction score) | binding signal [1]: 1.16 log2 enrichment (interaction score) | binding signal [17]: 3.71 log2 enrichment (interaction score) | binding signal [2]: 2.77 log2 enrichment (interaction score)

GGCUAGAACUAGUGGAUCCCCCGGCGCCCGGCGGCUCGAGCCCGGGUAAGUGUAAAUAGUCUGCAUGCCGCCGGGCGCCAUGCCUGCAGGUCGACUCUAGAAAACAUG
binding signal [18]: 4.59 log2 enrichment (interaction score) | binding signal [15]: 1.57 log2 enrichment (interaction score) | binding signal [12]: 2.21 log2 enrichment (interaction score) | binding signal [1]: 6.99 log2 enrichment (interaction score) | binding signal [19]: 6.32 log2 enrichment (interaction score) | binding signal [20]: 4.05 log2 enrichment (interaction score) | binding signal [2]: 3.37 log2 enrichment (interaction score) | binding signal [14]: 3.8 log2 enrichment (interaction score)

GGCUAGAACUAGUGGAUCCCCCGGCGCCCGGCGGCUCGAGCCCGGGUAAGUGUAUAUAGUCUGCAUGCCGCCGGGCGCCAUGCCUGCAGGUCGACUCUAGAAAACAUG
binding signal [12]: 5.06 log2 enrichment (interaction score)
